In PubChem BioAssay AID1689 (NMMLSC, 2009):
Measured potencies and affinities stand elsewhere. Active and inactive are the calls of the source.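 The calls were made as follows: active = curve fits scoring over 52 on a 0 to 100 blend rewarding potency under 10 µM and span over 20%; inactive = the rest.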

Target: ATP-dependent translocase ABCB1 (Homo sapiens) (UniProt P08183)
Assay: ABCB1 efflux pump inhibitor potency, dose response, Jurkat-DNR cells, JC-1, flow cytometry (AID 1689)
Settings: JC-1 efflux; series mostly up to 66.6 µM

Sequence of ATP-dependent translocase ABCB1 (Homo sapiens) (P08183 whole entry, looked up): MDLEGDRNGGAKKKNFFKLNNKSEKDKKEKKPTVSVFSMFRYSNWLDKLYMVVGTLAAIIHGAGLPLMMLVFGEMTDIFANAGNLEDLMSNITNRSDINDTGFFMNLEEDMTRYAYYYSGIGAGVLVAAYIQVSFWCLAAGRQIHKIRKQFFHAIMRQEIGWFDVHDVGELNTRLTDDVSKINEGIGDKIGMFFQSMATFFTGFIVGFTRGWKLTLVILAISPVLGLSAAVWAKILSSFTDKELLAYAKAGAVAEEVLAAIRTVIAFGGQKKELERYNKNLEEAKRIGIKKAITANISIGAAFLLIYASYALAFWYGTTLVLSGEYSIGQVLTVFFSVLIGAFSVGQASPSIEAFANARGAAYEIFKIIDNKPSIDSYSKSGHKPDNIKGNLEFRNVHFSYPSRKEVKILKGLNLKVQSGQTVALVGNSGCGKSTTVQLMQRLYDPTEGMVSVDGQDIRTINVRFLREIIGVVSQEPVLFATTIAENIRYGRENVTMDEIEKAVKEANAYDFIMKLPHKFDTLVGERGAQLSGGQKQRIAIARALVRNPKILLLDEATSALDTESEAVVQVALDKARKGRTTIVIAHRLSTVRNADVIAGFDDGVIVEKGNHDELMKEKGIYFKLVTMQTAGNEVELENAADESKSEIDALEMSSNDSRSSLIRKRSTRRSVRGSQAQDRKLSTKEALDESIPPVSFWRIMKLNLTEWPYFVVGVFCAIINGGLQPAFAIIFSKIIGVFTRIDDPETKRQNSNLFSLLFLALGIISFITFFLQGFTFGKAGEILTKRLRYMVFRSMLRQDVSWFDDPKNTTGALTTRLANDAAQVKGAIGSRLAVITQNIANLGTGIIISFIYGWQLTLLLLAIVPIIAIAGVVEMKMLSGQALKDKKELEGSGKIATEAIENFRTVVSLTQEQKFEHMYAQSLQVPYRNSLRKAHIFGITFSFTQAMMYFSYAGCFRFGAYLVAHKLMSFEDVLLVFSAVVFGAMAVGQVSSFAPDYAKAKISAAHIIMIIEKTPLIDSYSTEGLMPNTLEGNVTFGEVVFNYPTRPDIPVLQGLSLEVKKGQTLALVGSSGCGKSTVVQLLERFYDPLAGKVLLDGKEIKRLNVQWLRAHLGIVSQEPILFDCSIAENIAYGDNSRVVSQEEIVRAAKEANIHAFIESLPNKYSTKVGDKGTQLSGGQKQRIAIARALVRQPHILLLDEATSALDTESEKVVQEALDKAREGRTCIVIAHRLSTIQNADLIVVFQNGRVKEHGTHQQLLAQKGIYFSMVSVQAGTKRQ

outcome, inactive:
CC1=NN(c2ccc([N+](=O)[O-])cc2)C(=O)/C1=C/N(C)C
CCCCN(C)C1=CC2=CC(=C(C#N)C#N)CCC2CC1 (configuration not stated)
COC(=O)c1ccc(C(C(=O)NC2CCCCC2)N(Cc2ccccc2)C(=O)Cc2cccs2)cc1 (configuration not stated)
COc1ccc2cc(C(=O)OC(C)C)sc(=O)c2c1OC
CN(C)c1ccc(/C=C2\SC(=S)N(Nc3ncc(C(F)(F)F)cc3Cl)C2=O)cc1
CCCCN1/C(=C/c2ccc3ccccc3[n+]2CC)Sc2ccccc21
COc1cccc(-c2nc(N3CC(C)CC(C)C3)c3ccccc3n2)c1O (configuration not stated)
O=[N+]([O-])c1ccc(Nc2nc(Cl)nc(NCCO)n2)cc1
CCOc1ccccc1NC(=O)C(OC(=O)c1ccc(N(C)C)cc1)c1ccccc1 (configuration not stated)
CC(C)C(NS(=O)(=O)c1ccccc1)C(=O)OCc1cc([N+](=O)[O-])cc2c1OCOC2 (configuration not stated)
N#CC(C#N)=C1C=C2C=C(N3CCCCCC3)CCC2CC1 (configuration not stated)
CCN(CC)C1=CC2=CC(=C(C#N)C#N)CCC2CC1 (configuration not stated)
CNc1nc2cc([N+](=O)[O-])c([N+](=O)[O-])cc2nc1NC
COc1ccc(CCNC(=O)COC(=O)/C=C/c2ccc(OC)c(OC)c2)cc1
CN1CCN(C2=CC3=CC(=C(C#N)C#N)CCC3CC2)CC1 (configuration not stated)
COC(=O)c1cc(NC(=O)c2ccccc2)c(=O)oc1/C=C/Nc1ccc(Oc2ccccc2)cc1

inhibition, inactive:
CCOC(=O)c1sc2cc([N+](=O)[O-])cc(SCC(C)C)c2c1N 56.3% [at 2.47 µM]
